From PubChem BioAssay (NCI)
Compounds without any hit were thinned out: in the full panel of roughly 79,000, 15% have a hit. Values without a mark were called inactive. The source made the active and inactive calls. Rule as the data show it: active = growth inhibition above about 70%; inactive = the rest.

Assay: NCI Yeast Anticancer Drug Screen. Data for the rad14 strain (AID 159);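 also: 0% = growth of vehicle-treated control cultures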
Settings: S. cerevisiae rad14 strain growth inhibition, hits give high values
Procedure: Growth inhibition of yeast strains with defined genetic alterations is measured as a screen for potential anti-cancer activity. Selected strains with alterations in DNA damage repair or cell cycle control were exposed to compounds and growth inhibition was measured relative to vehicle treated controls. The strain used in this assay is rad14

SMILES	growth inhibition (at 1.2 µM)	growth inhibition (at 3.7 µM)	growth inhibition (at 11.0 µM)	growth inhibition (at 33.0 µM)	growth inhibition (at 100.0 µM)
COc1cccc2c1C(=O)c1c(O)c3c(c(O)c1C2=O)C[C@@](O)(/C(C)=N\O)C[C@@H]3OC1CC(N)C(O)C(C)O1 (stereo not given in full)	1%	3%	8%	29%	63%
CC(C)(C)c1cc([N+](=O)[O-])cc([N+](=O)[O-])c1O	-19%	-12%	6%	26%	29%
Oc1cccc2cccnc12	22%	85% (active)	98% (active)	98% (active)	98% (active)
O=C(COc1ccc(Cl)cc1Cl)NO	-1%	3%	7%	46%	98% (active)
CC[C@@]1(O)C(=O)OCc2c1cc1n(c2=O)Cc2cc3ccccc3nc2-1	21%	55%	89% (active)	97% (active)	96% (active)
CSc1ccccc1[As](C)C	5%	26%	87% (active)	99% (active)	100% (active)
Oc1cccnc1[Se]	1%	1%	5%	95% (active)	99% (active)
O=C1c2ccccc2C(=O)C(Cl)C1Cl (stereo not given)	7%	18%	92% (active)	99% (active)	99% (active)
